Holding throughout (test): qHTS profiling for inhibitors of Plasmodium falciparum proliferation (AID 504749); also: nearly all actives have a fitted effect of over 60% in size
Holding throughout (settings): P. falciparum in erythrocytes, SYBR Green DNA, 72 h; series mostly up to 28.7 µM
Background: qHTS replaces the single test concentration by a dilution series.

One test relates to CP203. The gist of the method:
(§1)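 P. falciparum-infected erythrocytes (0.3% parasitemia, 2.5% hematocrit final) were exposed to compounds for 72 h at 37 C in 5% CO2, then lysed with SYBR Green buffer overnight at room temperature; parasite DNA fluorescence was normalized to artemisinin and DMSO controls.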

In a further test the test system is CP211. The gist of the method: as §1
The next test concerns CP215. The gist of the method:
as §1

In a further test the test system is CP217. The gist of the method: as §1
In a further test the test system is CP237. In outline:
as §1

Another test has as its system CP238. In outline: as §1
In another test the test system is CP247. The gist of the method: as §1
A further test relates to CP250. In outline:
as §1

Another test has as its system CP252. In outline:
as §1

The test system of another test is CP256. In outline:
as §1

Results filed as inconclusive are left out. Calls of active or inactive are those of the source. Calls follow the shape of the dose curve; as a rule, active = well fitted inhibition curve with a large enough effect; inconclusive = small, poorly fitted or top-dose-only effect; inactive = flat fitted curve, though single readings scatter.
Potency is read from the fitted curve at half-maximal effect.

Regarding `CCC1(c2ccccc2)C(=O)NC(=O)NC1=O`, the Potency result in the test with CP203, in the test on CP211, with CP215, in the test on CP217, with CP237 and in the test with CP238 was “inactive” in each case. In addition, the Potency result with CP247, with CP250, in the test on CP252 and in the test with CP256 was “inactive” in each case.

As to `O=C1CCO1`, the Potency result in the test on CP203, with CP211, in the test with CP215, with CP217, with CP237 and in the test with CP238 was “inactive” each time. Further, the Potency entry in the test on CP247, with CP250, in the test with CP252 and in the test on CP256 was “inactive” each time.

Consider `C[C@]12CCC(=O)C[C@@H]1CC[C@@H]1[C@@H]2CC[C@]2(C)[C@@H](O)CC[C@@H]12`, for which the Potency result in the test on CP203, with CP211, in the test with CP215, with CP217, in the test on CP237 and with CP238 was “inactive” each time. The Potency entry in the test with CP247, in the test on CP252 and in the test on CP256 was “inactive” each time.

Turning to `O[C@H]1[C@H]2[C@H](O)CCCN2C[C@H]1O`, the Potency result in the test on CP203, in the test on CP211, in the test with CP215, in the test with CP217, in the test on CP237 and in the test on CP238 was “inactive” throughout. For the same molecule, the Potency result in the test with CP247, with CP250, in the test on CP252 and with CP256 was “inactive” in each case.

For the molecule `CCC1(C)CC(=O)NC(=O)C1`, the Potency entry in the test with CP203, in the test on CP211, in the test on CP215, with CP217, in the test with CP237 and in the test on CP238 was “inactive” throughout. In addition, the Potency result in the test with CP247, in the test on CP250, in the test with CP252 and in the test on CP256 was “inactive” in each case.

As for `COCC(C)N(C(=O)CCl)c1c(C)csc1C` (stereo unspecified), the Potency entry in the test with CP203, with CP211, in the test with CP215, in the test on CP217, in the test on CP237 and in the test with CP238 was “inactive” each time. Also, the Potency entry in the test with CP247, in the test on CP250, in the test on CP252 and in the test on CP256 was “inactive” each time.

On to `[O]=[Cd]`, for which the Potency result with CP203, in the test with CP211, with CP215, in the test on CP217, with CP237 and in the test with CP238 was “inactive” in each case. Also, the Potency result in the test with CP247, in the test on CP250, in the test on CP252 and in the test with CP256 was “inactive” each time.

Consider `ClC=C(Cl)Cl`, for which the Potency result in the test with CP203, in the test with CP211, with CP215, with CP217, with CP237 and with CP238 was “inactive” throughout. The Potency entry with CP247, in the test with CP250, with CP252 and in the test with CP256 was “inactive” each time.

For the molecule `COC1=CC=C2[C@H]3Cc4ccc(OC)c5c4[C@@]2(CCN3C)[C@H]1O5`, the Potency entry in the test on CP203, in the test on CP211, with CP215, in the test on CP217, in the test with CP238 and in the test with CP247 was “inactive” each time. The Potency result in the test with CP250, in the test with CP252 and with CP256 was “inactive” in each case.

On to `CNC(=O)Oc1ccccc1C(=O)Nc1ccccc1`, for which the Potency entry with CP203, in the test with CP211, with CP237, with CP238, with CP250 and with CP252 was “inactive” each time.

Consider `CC12NC(Cc3ccccc31)c1ccccc12` (stereo unspecified), for which the Potency result in the test with CP211, with CP215 and in the test on CP250 was “inactive” each time.

As for `C=CCN1CC[C@]23c4c5ccc(O)c4O[C@H]2[C@@H](O)C=C[C@H]3[C@H]1C5`, the Potency entry in the test on CP203, in the test on CP211, in the test with CP215, with CP217, with CP237 and in the test on CP238 was “inactive” in each case. The Potency entry with CP250, with CP252 and with CP256 was “inactive” in each case.

For `C[CH2][Hg][S]c1ccccc1C(=O)O`, the Potency in the test with CP211 was 4.26 µM (active); in the test with CP215, 1.51 µM (active); in the test with CP217 it was 3.98 µM (active); with CP237, 1.26 µM (active); with CP238, 3.55 µM (active); in the test with CP247 it was 3.16 µM (active). Moreover, the Potency was 3.55 µM (active) in the test on CP250, 3.16 µM (active) in the test on CP252 and 3.16 µM (active) in the test with CP256.

Consider `Cc1sc2ccccc2c1CC1=NCCN1`, for which the Potency result in the test on CP203, in the test with CP211, in the test on CP215, in the test with CP217, in the test with CP238 and in the test with CP247 was “inactive” throughout. In addition, the Potency result in the test with CP250, in the test with CP252 and in the test with CP256 was “inactive” each time.

With `CCCN1CCCC2Cc3[nH]ncc3CC21` (stereo unspecified), the Potency result with CP217, in the test on CP237, in the test with CP238, in the test on CP247, with CP250 and with CP252 was “inactive” each time. Also, the Potency entry with CP256 was “inactive”.

For the molecule `CNC(=O)OCC[N+](C)(C)C`, the Potency entry in the test with CP203, in the test with CP215, in the test with CP217, in the test with CP237, in the test on CP238 and with CP247 was “inactive” in each case. The Potency entry with CP250, with CP252 and in the test on CP256 was “inactive” in each case.

With `CCOP(=O)(OCC)O/C(=C/Cl)c1ccc(Cl)cc1Cl`, the Potency entry in the test with CP237, in the test with CP238, with CP250, in the test on CP252 and in the test with CP256 was “inactive” each time.

As for `C=CCN=C=S`, the Potency entry in the test on CP217, in the test with CP237, with CP238, in the test with CP247, with CP250 and with CP252 was “inactive” each time. Also, the Potency result in the test with CP256 was “inactive”.

On to `F/C(COc1ccc2c(c1)[nH]c1ccccc12)=C1/CN2CCC1CC2`, for which, in the test on CP215, the Potency entry was “inactive”. For the same molecule, the results for the Potency with CP237 and in the test with CP238 were 6.31 µM (active) and 11.2 µM (active), respectively.

On to `Oc1cccc[c]1[Hg][Cl]`, for which the Potency was 9.53 µM (active) in the test on CP211; 10.7 µM (active) in the test on CP215; 8.91 µM (active) in the test on CP217; 10 µM (active) with CP237; 11.2 µM (active) in the test with CP238; 8.91 µM (active) in the test on CP247. In addition, the Potency in the test with CP252 is 12.6 µM (active); with CP256 it was 11.2 µM (active).

Take `OC(c1ccccc1)(c1ccccc1)C1CN2CCC1CC2` (stereo unspecified): the Potency entry with CP203, with CP211, in the test on CP217, with CP238, in the test with CP250 and with CP252 was “inactive” each time. Moreover, in the test on CP256, the Potency entry was “inactive”.

As for `CCN(CC)C(=O)/C(Cl)=C(\C)OP(=O)(OC)OC`, the Potency entry in the test on CP217, in the test with CP237, in the test on CP238, in the test with CP247, in the test with CP250 and with CP252 was “inactive” each time. Besides, the Potency entry in the test with CP256 was “inactive”.

For the molecule `[Cl-].[Cl-].[Hg+2]`, the Potency result in the test with CP203, in the test with CP215 and in the test with CP250 was “inactive” each time. Also, the Potency in the test on CP217 was 8.91 µM (active); with CP238, 10 µM (active).

Consider `CCC1(c2ccccc2)C(=O)NC(=O)N(C)C1=O` (stereo unspecified), for which the Potency result in the test on CP203, with CP211, in the test on CP217, with CP237, in the test on CP238 and with CP247 was “inactive” in each case. The Potency entry in the test on CP250, in the test on CP252 and in the test on CP256 was “inactive” throughout.

`O=c1c2ccccc2[se]n1-c1ccccc1`: the Potency result in the test on CP203, in the test with CP215, with CP252 and with CP256 was “inactive” throughout.

Turning to `CCC1(c2ccccc2)C(=O)NC(=O)N(C(=O)c2ccccc2)C1=O` (stereo unspecified), the Potency result in the test with CP203, in the test with CP211, with CP215, with CP217, with CP237 and with CP238 was “inactive” throughout. Moreover, the Potency result in the test on CP250, in the test with CP252 and in the test with CP256 was “inactive” each time.

On to `C[C@@H](Cc1ccccc1)NCCC(c1ccccc1)c1ccccc1`, for which the Potency entry in the test on CP211, in the test on CP215, in the test on CP237, with CP238 and with CP252 was “inactive” each time.

As for `CC1CCC(C(C)C)C(OC(=O)c2ccccc2N)C1` (stereo unspecified), the Potency entry in the test with CP203, in the test on CP211, in the test on CP215, in the test on CP217, with CP238 and in the test with CP247 was “inactive” in each case. The Potency result in the test on CP250, with CP252 and with CP256 was “inactive” throughout.

For `CCC(=O)O[C@@](Cc1ccccc1)(c1ccccc1)[C@@H](C)CN(C)C`, the Potency entry in the test on CP203, in the test on CP215, with CP217, in the test on CP237, with CP238 and in the test with CP247 was “inactive” throughout. The Potency result in the test on CP250, with CP252 and with CP256 was “inactive” in each case.

On to `N#CC(C#N)=Cc1cc(O)c(O)c(O)c1`, for which the Potency in the test with CP211 was 13.5 µM (active); with CP237, 8.91 µM (active); in the test on CP247 it was 8.91 µM (active); in the test on CP250 it was 11.2 µM (active).

(Values after PubChem BioAssay (NCATS).)
